Screens deposited in PubChem BioAssay by National Center for Advancing Translational Sciences (NCATS).
Only some compounds are listed: those with a hit (about 3% of all), similar ones and a draw of the others.
KDM5B inhibitor – KDM5B demethylase inhibition | Q9UGL1 | KDM5B demethylase, FDH-coupled NADH fluorescence (FDH is formaldehyde dehydrogenase) | Potency, µM (titrated, usually from 57.7 µM), usual class: inhibitors | 2.6% of 220,000 active; also: potency is read from the fitted curve at half-maximal effect; 0% is about no effect; nearly all actives have a fitted effect of over 70% in size
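Compound dilutions met 200 nM (final) KDM5BΔAP for 10 min at room temperature before substrate addition. The substrate mix held 12.5 µM H3K4me3 with cofactors 25 µM α-ketoglutarate and 50 µM Fe²⁺. NADH signal gain over 30 min defined activity.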
SNCA expr inhib – SNCA gene expression inhibition; HEK-293 SNCA-luciferase knock-in, luminescence, 24 h; Potency, µM (doses to about 57.2 µM), for inactives: at the highest dose activity change, negative = inhibition, usual class: inhibitors; 0.17% of 140,000 active;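 also: potency is read from the fitted curve at half-maximal effect; plate controls were DMSO cells for no effect and cell-free wells for full effect; nearly all actives have a fitted effect of over 45% in size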
SNCA viab count – cell viability loss counter-screen; Potency, µM (titrated, usually from 57.1 µM), for inactives: at the highest dose activity change, negative = cytotoxicity, usual class: cytotoxic; 0.12% of 150,000 active; HEK-293-SNCA-luc viability, GF-AFC fluorescence, 24 h;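 also: potency is read from the fitted curve at half-maximal effect; 0% = DMSO-treated cells and -100% = medium-only wells without cells; nearly all actives have a fitted effect of over 30% in size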
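Cytotoxicity counterscreen: after 24 h compound treatment of genome-edited SNCA-luciferase HEK-293 cells, live-cell protease substrate GF-AFC read by fluorescence after 30 min; activity scaled between DMSO (0%) and medium-only (-100%), curves Hill-fitted.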
IP6K1 inhibitor – inhibitors of human IP6K1. Q92551. IP6K1 kinase, ADP-Glo luminescence, 2 h; stronger effect = lower value. activity change, % (series mostly up to about 58 µM). 0.81% of 140,000 active; in the data active = activity change below about -25%; also: % is scaled to controls: 0 for no effect and ±100 for the full control effect
Target sequence (Q92551 whole entry, looked up): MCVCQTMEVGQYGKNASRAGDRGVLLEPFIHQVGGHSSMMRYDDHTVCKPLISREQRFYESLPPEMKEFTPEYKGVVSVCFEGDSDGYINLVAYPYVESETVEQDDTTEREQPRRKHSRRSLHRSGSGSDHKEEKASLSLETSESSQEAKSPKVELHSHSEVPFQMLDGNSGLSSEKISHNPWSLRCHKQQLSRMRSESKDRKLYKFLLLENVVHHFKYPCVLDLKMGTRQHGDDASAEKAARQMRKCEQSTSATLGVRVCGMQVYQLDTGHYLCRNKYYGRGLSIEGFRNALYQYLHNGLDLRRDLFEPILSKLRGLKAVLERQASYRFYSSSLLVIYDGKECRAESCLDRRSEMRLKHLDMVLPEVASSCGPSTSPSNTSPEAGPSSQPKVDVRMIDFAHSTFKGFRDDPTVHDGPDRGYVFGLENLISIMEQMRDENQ
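ADP-Glo luminescence measures ADP made by human IP6K1 during a 2 h RT reaction with ATP/IP6 (mix at 1.3 mM/130 uM); top library doses 57.5 and 19.1 uM final.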
Numbers without * were called inactive; i = inactive; u = inconclusive; x = no result shown; [ ] = dose if it differs, or a comment. Unless noted, calls follow the shape of the dose curve; as a rule, active = well fitted curve in the direction sought with a large enough effect; inconclusive = small, poorly fitted or top-dose-only effect, or another doubt; inactive = no such curve, though single readings can be large; an effect the other way counts as inactive or inconclusive.

SMILES	KDM5B inhibitor	SNCA expr inhib	SNCA viab count	IP6K1 inhibitor
CCCOc1c(Cl)cc(C(=O)NCC2CCCO2)cc1OCC (stereo unspecified)	i	x	x	x
CC(=O)N1CCCN(c2cc(Cl)nc3ccnn23)CC1	i	33%[87.6 µM]	10%[87.6 µM]	30
O=C(C1CCCN(Cc2cccc(-c3ccsc3)c2)C1)N1CCN(c2ncccn2)CC1 (stereo unspecified)	x	x	x	5
O=C(Cc1ccc(F)cc1)N1CCC2(C1)C(=O)N(CCc1ccccc1)c1ccccc12 (stereo unspecified)	i	-16%	-12%	2
CCCOc1ccc(C(=O)N(Cc2ccc(N(C)C)cc2)CC2CCCO2)cc1 (stereo unspecified)	i	15%	-9%	-10
CN1CC(=O)N(c2ccccc2F)Cc2c(NCCc3ccccc3)ncnc21	u	-19%	-22%	-2
COCCNc1ncccc1-c1noc([C@@H]2CCCN2Cc2cc(OC)c(OC)c(OC)c2)n1	32µM*	13%	-1%	12
CN(C)c1ncc2c(n1)C(C)(C(=O)Nc1ccc(Cl)cc1)CCC2 (stereo unspecified)	35µM*	-2%[87.6 µM]	8%[87.6 µM]	-12
O=C(C1CCc2ncc(-c3ccsc3)n2C1)N1CCN(c2ccccn2)CC1 (stereo unspecified)	25µM*	u	6%	13
COCCN1C(=O)CS(=O)C12CCN(C(=O)c1ccc3cc[nH]c3c1)CC2 (stereo unspecified)	18µM*	-20%	-4%	-8
Cc1cccc(C)c1-c1nc(C(=O)N2CCC(C#N)CC2)n2ccccc12	100µM*	1%	1%	-23
CC(C)(C)OC(=O)N1CC(Nc2ccc(Cl)cc2)C1	i	32%[87.6 µM]	-4%[87.6 µM]	-13
CC1(C)OC2=C(C(=O)c3ccccc3C2=O)[C@H](NCc2ccccc2)[C@H]1O	x	12µM*	14µM*	x
O=c1[nH]c(C2CCCN(Cc3ccc(-c4cc(F)cc(F)c4)cc3)C2)nc2ccc(F)cc12 (stereo unspecified)	u	u	2%	6
Cn1ccc2c(C(=O)NCCc3cnc[nH]3)nc(-c3cccnc3)cc21	i	-9%[87.6 µM]	-11%[87.6 µM]	-16
O=C(O)c1cc(-c2cncnc2)cc(S(=O)(=O)N2CCCCCC2)c1	i	5%	-9%	0
CCOc1nccnc1NC1CCN(C(=O)c2ccnn2CC)CC1	28µM*	-2%	-2%	-2
Cn1ncc2c(C(=O)NCc3ccc(F)cc3)cc(-c3cccnc3)nc21	x	-21%	-9%	15
CC(Nc1ccc(-c2nc(CCCc3ccccc3)no2)cn1)c1cnn(C)c1 (stereo unspecified)	28µM*	142%	-4%	15
CCn1ncc(CN2CCCC23CCN(c2ccc(C(F)(F)F)cn2)CC3)c1C	28µM*	17%	-13%	1
COc1ccc(CCNC(=O)c2ccc3nnc(-c4cccc(C(F)(F)F)c4)n3c2)cc1	x	u	u	20
COc1ccc(NC(=O)c2nc3sccn3c2-c2cccc(C(F)(F)F)c2)cc1	x	-28%	22µM*	7
CCn1c(CO)nnc1C1CC(NC(=O)c2sccc2N)C1 (stereo unspecified)	11µM*	73%	-5%	14
COc1cccc(NC(=O)Nc2cccc(-c3ccc(N4CCOCC4)nn3)c2)c1	i	-55%	u	-21
COCCNc1nc2cc(C(=O)N3CC[C@H](CO)[C@@H](O)C3)ccc2n1C	28µM*	2%	4%	-10
SMILES	KDM5B inhibitor	SNCA expr inhib	SNCA viab count	IP6K1 inhibitor
Cc1ccc(C)c(S(=O)(=O)c2nnn3c2nc(NCCCOC(C)C)c2ccccc23)c1	u	-7%	0%	42
Cc1ccc(C)c(NC(=O)c2cc3n(n2)CC(c2ccc(Cl)cc2)OC3)c1 (stereo unspecified)	28µM*	-5%	-1%	27
COc1ccc(-c2ccccc2C(=O)N2CCC(NC(=O)c3ccc(C(F)(F)F)cc3)CC2)nn1	x	x	x	-1
Cc1cc(C)cc(-c2ccc(CN3CCCC(NC(=O)c4ccncc4)C3)cc2)c1 (stereo unspecified)	x	u	-17%	-4
COc1ccccc1OCCNC(=O)c1ccc(Cn2ccn3nc4c(c3c2=O)CCCC4)cc1	25µM*	-22%	-23%	32
COCCOc1ncccc1-c1noc([C@@H]2CCCN2Cc2ccc(S(C)(=O)=O)cc2)n1	i	42%	2%	6
COc1ccccc1-n1cc(-c2ccnc(N3CC(n4cccn4)C3)n2)cn1	32µM*	-12%	2%	19
COc1ccc(CCNC(=O)CCc2nnc(-c3cccc(OC(C)C)c3)[nH]c2=O)cc1	i	12%	2%	-7
CC(=O)NC(CO)C(=O)N1CCc2onc(-c3cccc4ccccc34)c2C1 (stereo unspecified)	32µM*	7%	-11%	4
COc1cccc(CC(=O)NCc2nnc3cc(-c4nc(C(C)C)no4)ccn23)c1	28µM*	-2%	1%	1
